MITF primary – blocks human microphthalmia-associated transcription factor. inhibition, % at 2.6 µM. AlphaScreen MITF homodimerization, bead proximity signal. 0.91% of 650,000 active. O75030; in the data active = inhibition above about 50%;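 note: 0% = vehicle wells with protein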
TEAD-YAP inh – TEAD-YAP interaction inhibition | AID 1259422 | HEK-TIYL cells, TEAD-Gal4/YAP UAS-luciferase luminescence | inhibition, % at 9.12 µM | 1.4% of 640,000 active; in the data active = inhibition above about 32%;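 note: 0% = median of test compound wells and 100% = reference inhibitor wells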
GPR151 ag – activates the human receptor GPR151. Q8TDV0. PathHunter beta-arrestin GPR151 cells, luminescence. activation, % at 11.2 µM. 1% of 650,000 active; in the data active = activation above about 4.9%;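 note: 0% = median of compound wells and 100% = cells with positive control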
FBW7 act – activators of human E3 ligase FBW7. Q969H0. normalized activity (activation), % at 26.1 µM. 0.13% of 650,000 active. AlphaScreen FBW7–phospho-cyclin E peptide binding, activator screen; in the data active = normalized activity above about 1.9%;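 note: purified mutant Fbw7 with reduced substrate affinity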
Target sequence (Q969H0 whole entry, looked up): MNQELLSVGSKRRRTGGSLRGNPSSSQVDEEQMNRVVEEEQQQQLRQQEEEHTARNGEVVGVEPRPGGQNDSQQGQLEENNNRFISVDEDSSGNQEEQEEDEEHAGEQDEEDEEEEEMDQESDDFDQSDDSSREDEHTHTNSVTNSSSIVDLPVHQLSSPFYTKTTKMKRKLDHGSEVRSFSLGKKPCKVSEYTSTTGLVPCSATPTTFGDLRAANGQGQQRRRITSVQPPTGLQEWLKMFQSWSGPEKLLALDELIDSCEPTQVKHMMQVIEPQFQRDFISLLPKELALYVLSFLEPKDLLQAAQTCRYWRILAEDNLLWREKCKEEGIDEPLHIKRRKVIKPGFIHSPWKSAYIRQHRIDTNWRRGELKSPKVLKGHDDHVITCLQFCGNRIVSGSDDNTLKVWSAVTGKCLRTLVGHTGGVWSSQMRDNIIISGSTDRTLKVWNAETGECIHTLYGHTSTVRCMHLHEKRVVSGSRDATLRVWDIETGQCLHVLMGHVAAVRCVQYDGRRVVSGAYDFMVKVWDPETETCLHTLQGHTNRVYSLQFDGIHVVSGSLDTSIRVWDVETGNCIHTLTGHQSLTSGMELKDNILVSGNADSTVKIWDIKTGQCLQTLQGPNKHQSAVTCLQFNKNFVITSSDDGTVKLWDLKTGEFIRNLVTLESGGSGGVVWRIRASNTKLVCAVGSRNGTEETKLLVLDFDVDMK
The depositor's hits bear a star. A selection: hits, their analogues and other compounds. The true share with any hit is near 3.5%.

SMILES | MITF primary | TEAD-YAP inh | GPR151 ag | FBW7 act
Cc1ccc2c(C)nc(Nc3nc(C)c(C)c(=O)[nH]3)nc2c1 | 28 | 44* | -1 | 0
CCOc1c(Br)cc(/C=C2\C(=O)ON=C2C)cc1OC | 78* | -8 | 2 | 0
O=C(Nc1ccc2c(c1)N(C(=O)C1CCCO1)CC2)c1cc2ccccc2oc1=O (configuration not stated) | -5 | 57* | -1 | 0
CCN(CC(=O)N1CCC(Cc2ccccc2)CC1)S(=O)(=O)c1ccc(Cl)cc1 | -6 | 10 | 1 | 0
CC1CCCCC1NS(=O)(=O)c1cc(C(=O)Nc2ccc(Cl)c(Cl)c2)ccc1F (configuration not stated) | -7 | -12 | 0 | 0
O=c1oc2ccc(Cl)cc2c(=O)n1-c1cccc(C(F)(F)F)c1 | -19 | 76* | 0 | 0
O=C(NCc1cccc(C(F)(F)F)c1)c1csc(Nc2ccc(N3CCOCC3)cc2)n1 | 22 | 51* | 3 | 0
NC(=O)CSc1nc2sc3c(c2c(=O)n1C1CCCCC1)CCC3 | 0 | -6 | 0 | 0
CCN1/C(=C/C=C/c2cc[n+](CC)c3ccccc23)C=Cc2ccccc21 | 5 | 9 | 0 | 0
O=C(CC1(O)C(=O)N(Cc2ccc(Cl)cc2)c2ccccc21)c1ccco1 (configuration not stated) | 5 | 3 | 0 | 0
CCOC(=O)/C(=N/Nc1ccccc1OC)S(=O)(=O)c1ccc(Cl)cc1 | 18 | 8 | 1 | 0
Cc1ccc(O)c(N/C=C/C(=O)c2ccc(F)cc2)c1 | 13 | -57 | -1 | 0
COc1ccccc1NC(=O)c1oc2ccc3c(c2c1C)C(=O)CC(C)(C)O3 | -7 | 33* | 0 | 0
Cn1cccc1/C=C(\C(=O)c1ccccc1)N1C=CC=CC1=C(C#N)C#N | -5 | 61* | 0 | 0
Nc1ncc(-c2cccc(F)c2)nc1NCc1ccncc1 | 12 | -8 | -2 | 1.9*
COc1cc(OC)cc(C(=O)NNC(=O)Nc2ccc(Cl)c(Cl)c2)c1 | 11 | 6 | -2 | 0
Fc1cc(-c2ccnc(Nc3ccc(-n4cnc(N5CCOCC5)n4)cc3)n2)cc(N2CCOCC2)c1 | -14 | 57* | -1 | 0
Cc1ccnc(NC(c2cccnc2)c2ccc3cccnc3c2O)c1 (configuration not stated) | 66* | 20 | 0 | 0
CC(=O)Nc1ccc(C(=O)N2CCOCC2)cc1 | 13 | 7 | -1 | 1
CCOC(=O)c1ccc(NC(=O)/C(C#N)=C/c2ccc(C3CC3C)o2)cc1 (configuration not stated) | 13 | 41* | 1 | 0
Cc1cc2c(cc1S(=O)(=O)C(C)CC(=O)NCc1ccc(Cl)cc1)OCC(=O)N2 (configuration not stated) | -7 | 3 | -1 | 0
O=C(Nc1nc2ncccc2cc1-c1ccccc1)C1CCCCC1 | 5 | 1 | -1 | 1
COc1cc(C2CC(c3ccc(Cl)cc3)Nc3ncnn32)cc(OC)c1OC (configuration not stated) | 6 | 54* | 4 | 0
O=c1cnn([C@@H]2O[C@H](CO)[C@@H](O)[C@H]2O)c(=O)[nH]1 | -2 | 48* | 1 | 0
O=C1CCC(C(=O)NC2CCCCCC2)=NN1 | 3 | -4 | -1 | 0
SMILES | MITF primary | TEAD-YAP inh | GPR151 ag | FBW7 act
O=C(Cc1ccccc1)Nc1ccc(-c2nc3cccnc3s2)cc1 | 8 | -17 | 0 | 0
Cc1cnc(Nc2cccnc2)nc1NCc1ccccc1 | 3 | 33* | 4 | 0
O=C(CN(Cc1ccc(Cl)cc1)S(=O)(=O)c1cccnc1)NC1CCCC1 | 20 | 11 | 0 | 1
CNC(=S)N1CCC(NC(=O)c2ccccc2F)CC1 | -6 | -7 | 1 | 0
OC(CNc1ccccc1)CN1c2ccccc2Sc2ccccc21 (configuration not stated) | 9 | 0 | 0 | 1
COc1cccc(-c2cnnc(NCc3cc(C(C)(C)C)n[nH]3)n2)c1 | 7 | -14 | 5 | 0
CCOc1ccc(NCC(=O)N/N=C/c2cc(OC)ccc2O)cc1 | 2 | 13 | 2 | 0
Brc1cccc(OCCCN2CCNCC2)c1 | 33 | -2 | 1 | 0
COc1ccccc1NC(=O)CSc1nc2ccc(NC(=O)c3ccc(Cl)cc3)cc2s1 | -2 | 16 | 1 | 0
O=C(OCc1cc(-c2ccc(F)cc2)on1)C1(c2cccs2)CCCC1 | -16 | -6 | 0 | 1
CC(=O)N1CCc2c(sc(NC(=O)c3ccc(C)cc3)c2C#N)C1 | -5 | 39* | 0 | 0
COc1ccc(N2CCN(C(=O)CCl)CC2)cc1 | 8 | 49* | -1 | 1
O=C(CNc1ccc(Cl)cc1)N/N=C\c1cccs1 | 5 | -10 | -1 | 0
NC(=O)c1ccccc1Nc1cc(NC(=O)Cc2ccc3c(c2)OCO3)ncc1Cl | 11 | 70* | 0 | 0
COc1cc([N+](=O)[O-])cc(/C=N/NC(=O)c2ccncc2)c1O | 83* | 5 | -1 | -1
CC(C)(C)NC(=O)c1ccccc1NC(=O)CCc1ccccc1 | 1 | -7 | 3 | 0
CN(Cc1ccc2c(c1)OCCO2)C(=O)c1ccc([N+](=O)[O-])s1 | 2 | 5 | -1 | 0
O=[N+]([O-])c1ccc(S(=O)(=O)N2CCN(S(=O)(=O)N3CCOCC3)CC2)cc1 | -3 | 12 | 3 | 0
Cc1cccc(C(=O)Nc2ccc(C)cc2[N+](=O)[O-])c1 | 8 | -11 | 1 | 0
Cc1csc(N/N=C/c2cc(Br)c(O)c(Br)c2)n1 | -2 | 2 | -2 | 0
CCN1CCN(CCCN2C(=S)N(c3ccc(Cl)cc3)C(=O)C2CC(=O)Nc2ccc(OC)cc2)CC1 (configuration not stated) | 0 | -2 | 0 | 1
CCN1CCN(Cc2ccc3cccnc3c2O)CC1 | 94* | 29 | 3 | -1
COC(=O)C1=C(C)N(Cc2ccco2)C(=O)/C1=C\c1cc(C)n(-c2ccccc2F)c1C | 72* | -10 | 0 | 0
N[C@@H](Cc1ccc(Cl)cc1)c1nc2ccc(-c3cn[nH]c3)cc2c(=O)[nH]1 | 13 | 86* | -1 | -1
CN1CCN(C(c2cccs2)c2ccc3cccnc3c2O)CC1 (configuration not stated) | 9 | 88* | -1 | 0
SMILES | MITF primary | TEAD-YAP inh | GPR151 ag | FBW7 act
N[C@H](Cc1cccc(Cl)c1)c1nc2ccc(-c3cn[nH]c3)cc2c(=O)[nH]1 | -9 | 69* | 0 | -1
Cc1ccc(N/C=C/C(=O)c2cccs2)cc1 | 37 | 81* | 1 | 0
O=C(Cn1c(SCC(=O)N2CCOCC2)nc2ccccc21)NCc1ccccc1 | -2 | 2 | -1 | 1
O=C(Nc1cc(Oc2ccc(F)cc2)cc([N+](=O)[O-])c1)c1cc2nc(-c3cccs3)cc(C(F)(F)F)n2n1 | 5 | -1 | -2 | 0
COc1cc(C(=O)/C=C/c2cccc([N+](=O)[O-])c2)cc(OC)c1OC | -16 | 26 | -1 | 0
CCOC(=O)c1ccccc1NC(=O)C1CC1 | -3 | 4 | 0 | 0
FC(F)(F)c1ccc(Nc2nc(Nc3ccc(N4CCOCC4)cc3)c3ncn(-c4ccsc4)c3n2)cc1 | 9 | 2 | -2 | 0
